# Results published in PubChem BioAssay (NCATS).
# Inconclusive results are not listed. A call without a number means that no potency is given here. Active and inactive are the calls of the source. Unless noted, the call rests on the fitted dose curve; in most records, active means well fitted curve in the direction sought with a large enough effect; inconclusive means small, poorly fitted or top-dose-only effect, or another doubt; inactive means no such curve, though single readings can be large; an effect the other way counts as inactive or inconclusive.
# What was measured:
# [1] = NCATS anti-infectives library activity on HEK293 viability as a counter-qHTS vs the C. elegans viability qHTS (AID 1745854);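 further: HEK293 cells exposed to compounds for 24 hr before the viability read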
# Summary of the method: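 HEK293 cells (1,500/well) exposed 24 hr at 37C to 1:5 titrations, up to 41.7 uM final; counter-screen to a C. elegans viability qHTS. Viability by CellTiter-Glo luminescence after 10 min at room temperature; digitonin as control.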
# [2] = target: Glutathione peroxidase 1 (Homo sapiens) (UniProt P07203); assay: Primary qHTS Assay for Inhibitors of Recombinant Selenoprotein Glutathione Peroxidase 1 (GPX1) (AID 1845191); further: nearly all actives have a fitted effect of over 65% in size
# Sequence of Glutathione peroxidase 1 (Homo sapiens) (P07203 whole entry, looked up): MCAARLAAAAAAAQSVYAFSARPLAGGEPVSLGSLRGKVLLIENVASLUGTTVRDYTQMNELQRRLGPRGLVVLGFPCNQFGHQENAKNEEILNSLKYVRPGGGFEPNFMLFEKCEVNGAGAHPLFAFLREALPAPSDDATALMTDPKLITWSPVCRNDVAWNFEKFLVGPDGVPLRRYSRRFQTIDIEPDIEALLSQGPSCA
# Summary of the method: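 Recombinant GPX1 (10 nM final) was preincubated with compound for 30 min at room temperature, then reacted with 1 mM GSH, 0.5 mM CHP, 0.5 mM NADPH and 100 nM glutathione reductase; NADPH fluorescence (340/450 nm) was read at 0 and 15 min.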
# [3] = target: Phospholipid hydroperoxide glutathione peroxidase GPX4 (Homo sapiens) (UniProt P36969); assay: Primary qHTS Assay for Inhibitors of Recombinant Selenoprotein Glutathione Peroxidase 4 (GPX4) (AID 1845192); further: nearly all actives have a fitted effect of over 65% in size; further: potency means the concentration at half of the fitted maximal effect
# Sequence of Phospholipid hydroperoxide glutathione peroxidase GPX4 (Homo sapiens) (P36969 whole entry, looked up): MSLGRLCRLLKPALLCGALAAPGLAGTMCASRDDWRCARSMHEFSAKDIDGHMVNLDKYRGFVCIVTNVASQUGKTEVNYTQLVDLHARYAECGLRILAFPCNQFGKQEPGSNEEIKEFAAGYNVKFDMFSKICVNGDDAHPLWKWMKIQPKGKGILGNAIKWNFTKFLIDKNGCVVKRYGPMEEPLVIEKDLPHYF
# Summary of the method: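 GR-coupled readout: 100 nM GR, 1 mM GSH, 0.5 mM NADPH; NADPH fluorescence (ex 340/em 450 nm) read at t=0 and after 15 min RT. GPX4 200 nM, preincubated 30 min with compound; substrate 0.5 mM CHP.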
# [4] = qHTS drug screen for cell cycle checkpoint inhibitors in PARPi-resistant BRCA-mutant ovarian cancer cell lines. (AID 1963452; calls by dose curve); conditions: PEO1/OlaR viability, CellTiter-Glo luminescence, 96 h, stronger effect = lower value
# Summary of the method: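 PEO1, PEO4 and PEO1/OlaR ovarian cancer cells, 600 per well, exposed 96 h at 37C to a dilution series. Viability read by CellTiter-Glo luminescence, normalized to DMSO and empty wells; activity summarized as Z-AUC.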
# [5] = NCATS anti-infectives library activity on the primary C. elegans qHTS viability assay (AID 1745855; calls by dose curve; further: potency means the concentration at half of the fitted maximal effect)
# Summary of the method: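 Viability read-out is GFP fluorescence of PE254-GFP-FLuc C. elegans, measured by laser cytometry (488 nm) at day 0, 3 and 7. Ten L1 worms per well were incubated 7 days at 21 °C with compounds and bacterial capsules in S medium.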
# [6] = target: Androgen receptor (Homo sapiens) (UniProt P10275); assay: qHTS assay for small molecule antagonists of androgen receptor signaling (AID 588516; active means well fitted curve in the direction sought with a large enough effect in the signal ratio, with a control signal flat, not every such curve was filed as active; the % refers to the signal ratio)
# Sequence of Androgen receptor (Homo sapiens) (P10275 whole entry, looked up): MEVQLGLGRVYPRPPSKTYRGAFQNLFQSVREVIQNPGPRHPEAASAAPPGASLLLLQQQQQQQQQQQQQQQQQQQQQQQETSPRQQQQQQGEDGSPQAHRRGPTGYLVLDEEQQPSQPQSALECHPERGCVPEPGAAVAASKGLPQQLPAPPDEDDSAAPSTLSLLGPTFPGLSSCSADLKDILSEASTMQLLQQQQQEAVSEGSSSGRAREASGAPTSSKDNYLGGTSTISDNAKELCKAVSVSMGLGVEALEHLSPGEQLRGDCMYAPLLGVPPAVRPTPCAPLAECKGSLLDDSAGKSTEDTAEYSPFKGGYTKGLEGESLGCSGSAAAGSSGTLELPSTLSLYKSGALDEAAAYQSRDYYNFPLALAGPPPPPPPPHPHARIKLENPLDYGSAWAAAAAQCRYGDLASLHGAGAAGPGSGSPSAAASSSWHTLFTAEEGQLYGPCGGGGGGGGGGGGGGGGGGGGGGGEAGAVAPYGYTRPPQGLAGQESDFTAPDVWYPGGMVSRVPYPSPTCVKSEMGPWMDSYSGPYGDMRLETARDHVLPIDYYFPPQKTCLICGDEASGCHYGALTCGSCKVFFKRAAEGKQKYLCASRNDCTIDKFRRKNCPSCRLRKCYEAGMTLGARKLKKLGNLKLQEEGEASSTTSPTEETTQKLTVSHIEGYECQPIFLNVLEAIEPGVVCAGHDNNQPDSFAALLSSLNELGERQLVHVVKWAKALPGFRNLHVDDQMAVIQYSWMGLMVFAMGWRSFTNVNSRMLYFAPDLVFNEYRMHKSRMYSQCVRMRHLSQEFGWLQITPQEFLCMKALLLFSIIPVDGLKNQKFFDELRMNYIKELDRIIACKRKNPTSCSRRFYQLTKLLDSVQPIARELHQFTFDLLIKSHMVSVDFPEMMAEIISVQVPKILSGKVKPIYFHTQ
# Summary of the method: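 Antagonist mode: inhibition of R1881-stimulated (10 nM final) bla reporter in GeneBLAzer AR HEK 293 cells, 16 h at 37C, compounds titrated. IC50 and efficacy from Hill-equation fits of 405/460–530 nm FRET ratios.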
# [7] = target: Glucocorticoid receptor (Homo sapiens) (UniProt P04150); assay: qHTS assay for small molecule agonists of glucocorticoid receptor signaling (AID 588532; active means well fitted curve in the direction sought with a large enough effect in the signal ratio, with a control signal flat; the % refers to the signal ratio); conditions: HeLa MMTV-bla, beta-lactamase ratio, agonist, 18 h; stronger effect = higher value; percent of dexamethasone control, DMSO zero
# Sequence of Glucocorticoid receptor (Homo sapiens) (P04150 whole entry, looked up): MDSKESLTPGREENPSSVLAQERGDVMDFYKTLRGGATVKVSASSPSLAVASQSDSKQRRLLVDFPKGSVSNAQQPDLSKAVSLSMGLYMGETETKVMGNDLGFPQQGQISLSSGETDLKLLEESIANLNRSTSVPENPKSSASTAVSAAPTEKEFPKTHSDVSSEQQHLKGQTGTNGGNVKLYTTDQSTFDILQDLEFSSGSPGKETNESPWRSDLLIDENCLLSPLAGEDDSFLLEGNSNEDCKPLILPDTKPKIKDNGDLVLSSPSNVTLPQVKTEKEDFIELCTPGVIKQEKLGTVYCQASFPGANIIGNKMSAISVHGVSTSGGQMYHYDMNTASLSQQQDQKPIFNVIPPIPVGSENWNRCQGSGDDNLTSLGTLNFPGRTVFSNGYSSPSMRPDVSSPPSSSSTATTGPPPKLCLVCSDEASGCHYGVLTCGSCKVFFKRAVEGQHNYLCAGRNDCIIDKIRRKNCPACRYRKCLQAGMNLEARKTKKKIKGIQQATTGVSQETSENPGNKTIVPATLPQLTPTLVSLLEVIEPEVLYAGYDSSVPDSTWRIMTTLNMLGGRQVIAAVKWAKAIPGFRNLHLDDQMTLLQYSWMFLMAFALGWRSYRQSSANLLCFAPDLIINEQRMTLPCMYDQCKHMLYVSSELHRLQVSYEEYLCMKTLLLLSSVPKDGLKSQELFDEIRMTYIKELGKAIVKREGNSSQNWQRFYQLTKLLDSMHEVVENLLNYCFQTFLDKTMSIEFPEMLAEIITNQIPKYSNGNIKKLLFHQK
# Summary of the method: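 Stimulation of a glucocorticoid response element-driven beta-lactamase gene was measured in HeLa cells. Responses were scaled between DMSO basal and 0.1 uM dexamethasone, then fitted for half-maximal stimulation.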
# [8] = qHTS assay for small molecule antagonists of peroxisome proliferator-activated receptor delta signaling (AID 588535; active means well fitted inhibition curve with a large enough effect in the signal ratio, with a control signal flat, not every such curve was filed as active; the % refers to the signal ratio;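 on max response: cells co-treated with a PPAR-delta agonist as stimulator during compound exposure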); conditions: HEK293T PPARd-UAS-bla, beta-lactamase FRET ratio, 18 h; 460 nm channel
# Summary of the method: (§1)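 Reporter: UAS-bla under PPAR-delta response element, HEK293T host. Medium: 2% charcoal/dextran FBS. Dosing: titration, 18 hrs, 37 C. Detection: CCF4, 2 hrs RT, 405 ex/460 and 530 em.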
# [9] = target: Peroxisome proliferator-activated receptor delta (Homo sapiens) (UniProt Q03181); assay: as above
# Sequence of Peroxisome proliferator-activated receptor delta (Homo sapiens) (Q03181 whole entry, looked up): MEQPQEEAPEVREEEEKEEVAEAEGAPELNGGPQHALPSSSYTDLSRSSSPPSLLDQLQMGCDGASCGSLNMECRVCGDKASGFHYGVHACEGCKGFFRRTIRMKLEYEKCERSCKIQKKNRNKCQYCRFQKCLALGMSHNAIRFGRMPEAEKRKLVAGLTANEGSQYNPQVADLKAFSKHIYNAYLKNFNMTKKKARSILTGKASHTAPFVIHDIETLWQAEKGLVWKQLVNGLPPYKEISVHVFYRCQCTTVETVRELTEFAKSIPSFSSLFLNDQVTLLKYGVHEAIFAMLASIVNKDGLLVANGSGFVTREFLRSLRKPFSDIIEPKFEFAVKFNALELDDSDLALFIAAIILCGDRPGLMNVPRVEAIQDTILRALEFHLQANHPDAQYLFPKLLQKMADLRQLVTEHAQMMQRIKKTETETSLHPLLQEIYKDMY
# Summary of the method: as §1
# [10] = target: Peroxisome proliferator-activated receptor gamma (Homo sapiens) (UniProt P37231); assay: qHTS assay for small molecule agonists of peroxisome proliferator-activated receptor gamma signaling (AID 588536; active means well fitted curve in the direction sought with a large enough effect in the signal ratio, with a control signal flat, not every such curve was filed as active; the % refers to the signal ratio)
# Sequence of Peroxisome proliferator-activated receptor gamma (Homo sapiens) (P37231 whole entry, looked up): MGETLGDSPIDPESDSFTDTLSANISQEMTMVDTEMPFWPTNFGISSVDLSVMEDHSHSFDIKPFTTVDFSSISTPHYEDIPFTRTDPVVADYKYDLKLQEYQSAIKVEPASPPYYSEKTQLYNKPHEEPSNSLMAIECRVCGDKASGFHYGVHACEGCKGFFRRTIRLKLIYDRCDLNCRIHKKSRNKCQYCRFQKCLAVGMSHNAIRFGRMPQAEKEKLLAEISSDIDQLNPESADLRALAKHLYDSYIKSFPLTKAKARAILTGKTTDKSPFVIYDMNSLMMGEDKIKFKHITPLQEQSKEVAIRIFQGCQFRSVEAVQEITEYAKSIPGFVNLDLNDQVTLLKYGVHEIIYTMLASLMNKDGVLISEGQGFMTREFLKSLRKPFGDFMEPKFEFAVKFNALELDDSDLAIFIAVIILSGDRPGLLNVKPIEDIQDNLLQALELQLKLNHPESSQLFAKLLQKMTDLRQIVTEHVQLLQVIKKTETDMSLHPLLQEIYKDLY
# Summary of the method: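 Test agents, titrated, stimulated HEK293 UAS-bla cells overnight (16 h, 37 C). Substrate CCF4 was then added for two hours at room temperature before fluorescence reading.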
# [11] = target: Peroxisome proliferator-activated receptor gamma (Homo sapiens) (UniProt P37231); assay: qHTS assay for small molecule antagonists of peroxisome proliferator-activated receptor gamma signaling (AID 588537; active means well fitted inhibition curve with a large enough effect in the signal ratio, with a control signal flat, not every such curve was filed as active; the % refers to the signal ratio;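 further: reporter cells co-stimulated with 50 nM rosiglitazone agonist during compound treatment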)
# Summary of the method: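 We seeded GeneBLAzer HEK293 reporter cells at 3000 per well, allowed 6-6.5 h attachment at 37 C, then co-treated with test compound titrations and 50 nM rosiglitazone overnight (16 h). Inhibition was quantified from 460/530 nm emission ratios.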
# [12] = target: Thyroid hormone receptor beta (Homo sapiens) (UniProt P10828); assay: qHTS assay for small molecule agonists of thyroid hormone receptor beta signaling (AID 588545; calls by dose curve)
# Sequence of Thyroid hormone receptor beta (Homo sapiens) (P10828 whole entry, looked up): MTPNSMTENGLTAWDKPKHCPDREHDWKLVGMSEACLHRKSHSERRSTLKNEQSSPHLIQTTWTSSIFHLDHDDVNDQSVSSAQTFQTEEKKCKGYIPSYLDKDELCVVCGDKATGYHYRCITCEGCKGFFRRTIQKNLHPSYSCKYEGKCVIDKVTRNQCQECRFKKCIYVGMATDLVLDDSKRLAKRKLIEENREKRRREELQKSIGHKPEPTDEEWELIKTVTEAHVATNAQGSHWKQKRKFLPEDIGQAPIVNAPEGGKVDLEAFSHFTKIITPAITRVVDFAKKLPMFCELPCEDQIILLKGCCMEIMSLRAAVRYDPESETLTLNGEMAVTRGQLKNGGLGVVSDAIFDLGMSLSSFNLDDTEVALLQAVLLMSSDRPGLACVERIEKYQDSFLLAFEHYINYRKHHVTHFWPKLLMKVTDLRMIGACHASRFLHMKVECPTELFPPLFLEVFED
# Summary of the method: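 TR-UAS-bla-GripTite HEK 293 cells in medium with 2% charcoal/dextran FBS, 0.1 mM NEAA and 1 mM sodium pyruvate were treated with titrated compounds for 18 hrs at 37 C. Beta-lactamase reporter was read with CCF4 dye (ex 405, em 460/530 nm); EC50 from Hill fits.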
# [13] = qHTS assay for small molecule agonists of the antioxidant response element (ARE) signaling pathway (AID 651741; active means well fitted activation curve with a large enough effect in the signal ratio; the % refers to the signal ratio; further: potency means the concentration at half of the fitted maximal effect)
# Summary of the method: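 Compounds in DMSO are pinned onto HepG2 ARE-bla cells (2,000/well) that were preincubated 5 h; plates stay 16 h at 37 C, then beta-lactamase activity is detected with LiveBLAzer B/G substrate by fluorescence.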
# [14] = qHTS assay for small molecule activators of the p53 signaling pathway (AID 651743; active means well fitted activation curve with a large enough effect in the signal ratio, not every such curve was filed as active; the % refers to the signal ratio; further: series mostly up to about 92 µM); conditions: HCT-116 p53RE-bla, beta-lactamase FRET ratio, 16 h; activation: stronger effect = higher value
# Summary of the method: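 Cell-based beta-lactamase reporter (p53 response elements, HCT-116 background). After a 5-hour preincubation, cells received compound for 16 hours at 37 C; substrate development ran 2 hours at room temperature.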
# [15] = target: Peroxisome proliferator-activated receptor alpha (Homo sapiens) (UniProt Q07869); assay: qHTS assay for small molecule agonists of the peroxisome proliferator-activated receptor alpha (PPARalpha) signaling pathway (AID 651778); conditions: PathHunter PPARalpha complementation, chemiluminescence, 6 h; max response: stronger effect = higher value
# Sequence of Peroxisome proliferator-activated receptor alpha (Homo sapiens) (Q07869 whole entry, looked up): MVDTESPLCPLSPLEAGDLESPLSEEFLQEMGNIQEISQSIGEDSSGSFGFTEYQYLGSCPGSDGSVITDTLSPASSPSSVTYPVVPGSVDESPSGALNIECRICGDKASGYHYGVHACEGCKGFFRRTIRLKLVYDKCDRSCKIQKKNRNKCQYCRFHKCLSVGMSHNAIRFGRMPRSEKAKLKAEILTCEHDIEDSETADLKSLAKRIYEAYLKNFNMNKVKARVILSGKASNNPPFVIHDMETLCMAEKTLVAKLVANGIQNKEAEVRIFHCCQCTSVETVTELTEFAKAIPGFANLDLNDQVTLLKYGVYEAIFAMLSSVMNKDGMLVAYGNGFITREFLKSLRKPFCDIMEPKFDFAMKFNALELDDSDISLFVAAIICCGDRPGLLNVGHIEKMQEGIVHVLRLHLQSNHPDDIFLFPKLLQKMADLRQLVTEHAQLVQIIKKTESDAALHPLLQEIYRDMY
# Summary of the method: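 Cells plated at 2,000/well and held overnight at 37 C, 5% CO2, then compound added by pin tool for 6 hr; after PathHunter detection reagent and 60 min at room temperature, chemiluminescence from enzyme complementation was read.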
# [16] = qHTS assay for cell viability of the p53RE-bla HCT-116 cell line (AID 743292); further: nearly all actives have a fitted effect of over 55% in size
# Summary of the method: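 Luminescent ATP quantitation (CellTiter-Glo) served as the viability read-out; reagent was added after 16 h compound exposure at 37 C and read after 30 min at room temperature. Cells: p53RE-bla HCT-116, 4,000 per well.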
# [17] = target: Nuclear receptor subfamily 1 group I member 2 (Rattus norvegicus) (UniProt Q9R1A7); assay: qHTS assay for small molecule activators of the rat pregnane X receptor (rPXR) signaling pathway (AID 651751; call rule not given here); conditions: rPXR reporter cells, luciferase (One-Glo), 24 h
# Sequence of Nuclear receptor subfamily 1 group I member 2 (Rattus norvegicus) (Q9R1A7 whole entry, looked up): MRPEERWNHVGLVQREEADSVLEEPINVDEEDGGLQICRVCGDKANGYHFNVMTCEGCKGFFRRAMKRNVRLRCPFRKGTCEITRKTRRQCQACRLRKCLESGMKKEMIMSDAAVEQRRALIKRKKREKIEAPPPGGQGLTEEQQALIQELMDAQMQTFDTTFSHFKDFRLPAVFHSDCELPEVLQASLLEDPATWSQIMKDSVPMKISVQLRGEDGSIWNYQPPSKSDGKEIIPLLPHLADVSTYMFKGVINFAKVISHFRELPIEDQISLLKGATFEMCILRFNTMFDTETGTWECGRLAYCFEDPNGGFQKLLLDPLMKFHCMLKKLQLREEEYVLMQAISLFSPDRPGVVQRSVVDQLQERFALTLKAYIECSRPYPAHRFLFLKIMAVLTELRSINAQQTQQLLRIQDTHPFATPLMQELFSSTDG
compound,measurement,setting,value
COc1ccc2c(O[C@H]3CC4C(=O)N(C)CCCC/C=C\[C@@H]5C[C@@]5(C(=O)NS(=O)(=O)C5CC5)NC(=O)[C@@H]4C3)cc(-c3nc(C(C)C)cs3)nc2c1C (some centres not stated),Potency,[1],inactive
same,Potency,[2],inactive
same,Potency,[3],2 µM (active)
CC[C@@]1([C@@H]2O[C@@H]([C@H]3O[C@@](O)(CO)[C@H](C)C[C@@H]3C)C[C@@H]2C)CC[C@H]([C@]2(C)CCC3(C[C@H](O)[C@@H](C)[C@@H]([C@@H](C)[C@@H](OC)[C@H](C)C(=O)O)O3)O2)O1 (some centres not stated),"activity change, negative = cytotoxicity",[1],-29.3% [at 3.71 µM] (inactive)
same,Potency,[2],inactive
same,Potency,[3],inactive
same,Z-AUC,[4],-0.884 (inactive)
same,Z-AUC,[4]; measured here: PEO1 parental Z-AUC,-0.753
same,Z-AUC,[4]; measured here: PEO4 Z-AUC,-1.58
CC1(C)CC[C@]2(C(=O)O)CC[C@]3(C)C(=CC[C@@H]4[C@@]5(C)CC[C@H](O)C(C)(C)[C@@H]5CC[C@]43C)[C@@H]2C1,Potency,[1],inactive
same,Potency,[5],inactive
same,Potency,[2],inactive
CC(C)(C)c1cc(C(=O)/C(C#N)=N/Nc2cccc(Cl)c2)no1,Potency,[1],inactive
same,Potency,[5],14.5 µM (active)
CC(C)(C)NC(=O)N[C@H](C(=O)N1C[C@H]2[C@@H]([C@H]1C(=O)NC(CC1CCC1)C(=O)C(N)=O)C2(C)C)C(C)(C)C (some centres not stated),Potency,[1],inactive
same,Potency,[2],inactive
same,Potency,[3],inactive
O=C(Nc1ccccc1)c1ccccc1O,outcome,[6],inactive
same,activation,[7],2.18% (inactive)
same,max response,[8],-6.49%
same,Potency,[9],inactive
same,outcome,[10],inactive
same,outcome,[11],inactive
same,outcome,[12],inactive
same,Potency,[13],15.4 µM (active)
same,activation,[14],20.6% (inactive)
same,max response,[15],-0.0723% (inactive)
same,Potency,[16],inactive
same,Potency,[1],inactive
same,max response,[17],-1.47% (inactive)
CCCCCCCCCCCCCCCc1cccc(O)c1C(=O)O,Potency,[1],inactive
same,Potency,[5],inactive
COC(=O)N[C@H](C(=O)N1CCC[C@H]1C(=O)Nc1ccc([C@@H]2CC[C@@H](c3ccc(NC(=O)[C@@H]4CCCN4C(=O)[C@@H](NC(=O)OC)C(C)C)cc3)N2c2ccc(C(C)(C)C)cc2)cc1)C(C)C,Potency,[1],inactive
same,Potency,[2],inactive
C[C@H]1[C@H](OC(=O)CCC(=O)O)O[C@@H]2O[C@@]3(C)CC[C@H]4[C@H](C)CC[C@@H]1[C@@]24OO3,Potency,[1],inactive
same,Potency,[2],inactive
same,Potency,[3],inactive
